Only some compounds are listed: those with a hit (about 4% of all), similar ones and a draw of the others.
Peg3 promoter = inhibitors of Peg3 promoter | inhibition, % at 20 µM | AID 588405 | 360,000 compounds, 1.7% hits | HeLa PEG-Prom luciferase reporter, luminescence, overnight;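 active = inhibition of at least 50% at 20 µM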
KKLEB tox = reduces viability of KKLEB cystic fibrosis airway cells; KKLEB CF airway cells viability, ATPlite luminescence, overnight; stronger effect = lower value; cells stimulated with P. aeruginosa culture filtrate; activity change (cytotoxicity), % at 5 µM; 360,000 compounds, 0.36% hits;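 active = corrected activity change at or below -50% at 5 µM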
TWEAK-Fn14 inh = TWEAK-Fn14 signaling inhibition | TWEAK-stimulated Fn14 reporter cells, luciferase luminescence, 8 h | inhibition, % at 10 µM | 360,000 compounds, 2% hits; in the data active = inhibition above about 50%
HIF-2a block = inhibitors of HIF-2a. inhibition, % at 18.8 µM. AID 624352. 786-0 RCC cells HIF-2a reporter, luciferase luminescence, overnight. 360,000 compounds, 0.72% hits;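 active = inhibition of the luminescence signal of 40% or more relative to plate controls, in a single-dose primary screen at 18.75 µM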
CF NFkB block = blocks PAF-induced NF-kB reporter in cystic fibrosis cells; KKLEB NF-kB-GFP reporter, GFP fluorescence overnight; inhibition, % at 5 µM; 360,000 compounds, 0.86% hits; AID 588850;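 active = at least 50% inhibition at 5 µM, scaled per plate between neutral and stimulator controls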;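 note: PAF is a Pseudomonas aeruginosa culture filtrate used as stimulus; plate controls were PAF-stimulated DMSO wells for no effect and unstimulated DMSO wells for full effect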
TROY NFkB inh = inhibitors of TROY-dependent NF-kB signaling | inhibition, % at 10 µM | 360,000 compounds, 0.98% hits | Q293 LMP1-TROYcd NF-kB luciferase reporter, 4 h;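 active = compounds whose plate-normalised and pattern-corrected inhibition of the luciferase reporter signal at the single screening dose is 50% or more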
The depositor's hits bear a star; nt = no result given.

SMILES	Peg3 promoter	KKLEB tox	TWEAK-Fn14 inh	HIF-2a block	CF NFkB block	TROY NFkB inh
Cc1ccc(CCNC(=O)Cc2ccc(NC3=NC4CS(=O)(=O)CC4S3)cc2)cc1 (centres undefined)	17	22	7	12	-6	4
O=C(NCC[C@H]1CC[C@H](NS(=O)(=O)c2ccccc2F)[C@@H](CO)O1)c1ccc(F)cc1	nt	nt	nt	1	nt	nt
CCOc1ccc(CNC(=O)CCC(=O)N2Cc3ccccc3Oc3ncccc32)cc1	7	-2	-13	-1	-15	0
O=C(CCSc1nc(-c2ccco2)cc(C(F)(F)F)n1)NCC1CCCO1 (centres undefined)	21	-4	-3	-2	8	nt
COc1ccc(Cl)cc1NC(=O)c1nnn(CC(=O)Nc2ccc3c(c2)OCO3)c1N	12	-21	-6	-25	20	0
CC(C)N(C(=O)COC(=O)c1ccccc1C(=O)c1ccc(Cl)c([N+](=O)[O-])c1)C(C)C	74*	-1	35	19	41	74*
c1ccc(COc2ccc(CN3CCN(c4ccccn4)CC3)cc2)cc1	-252	10	15	-206	4	57*
NC(=O)c1ccc(NC(=O)c2ccc(COc3ccccc3Br)cc2)cc1	-90	4	-15	-79	-24	-41
CC(C)(C)c1ccc(C(=O)N2CCC(C(=O)NC3CCCCCC3)CC2)cc1	-89	3	0	-55	-3	-5
COc1ccc(NS(=O)(=O)c2cc(NC(=O)/C=C/c3cccs3)ccc2N2CCOCC2)cc1	50*	-9	41	16	-19	11
CN(C)c1ccc(/C=N/NC(=O)c2ccc3c(c2)OCO3)cc1	-104	-1	0	-198	7	-41
CC[C@]12C(=O)N(C)C[C@H]([C@@H]3C(=O)N(C)C(=O)[C@@H]31)N2C(=O)c1ccc(Cl)c(Cl)c1	12	6	11	10	-2	-15
Cn1nc(C(=O)Nc2cccc(S(N)(=O)=O)c2)c2ccccc2c1=O	0	-5	11	-14	-26	-37
Cc1ccccc1Nc1nc(Nc2ccccc2C)nc(SC2=NCCS2)n1	23	-2	71*	-21	16	18
CCOc1ccc(-n2c(SCC(=O)N3CCc4ccccc43)nnc2-c2c[nH]c3ccccc23)cc1	-19	-2	-42	-13	-5	-44
CCC(CC)C(=O)N(C)c1c(C)nc2c(OCC(=O)C(C)(C)C)cccn12	5	-11	5	5	4	-6
O=C1C(Cl)=C(NCCc2ccccc2)C(=O)c2ccccc21	63*	4	2	-57	42	-23
O=S(=O)(Nc1c(F)cccc1F)c1ccc(Cl)nc1	-4	5	10	23	9	86*
COc1cc(/C=C2\SC(=S)N(N3CCOCC3)C2=O)ccc1O	-21	-11	-35	0	-32	54*
O=C(Nc1cc(Sc2ccccn2)cc([N+](=O)[O-])c1)c1ccc(Cl)cc1	-40	-17	65*	-120	26	17
COc1ccc([C@@]2(C(C)C)ON(c3ccccc3C(F)(F)F)C2=O)cc1	62*	0	9	7	53*	-19
CC(C)(C)c1ccc(Oc2ccc(N)cn2)cc1	30	13	24	77*	-18	4
Cc1cc(C)c(C)c(OC(=O)c2sc(Cl)nc2C)c1	90*	-39	41	8	8	-29
CCOc1ccc(CCNS(=O)(=O)c2ccc3c(c2)N(C(C)=O)CCO3)cc1OCC	5	3	-10	9	21	18
CCn1cc(/C=C(\NC(=O)c2ccccc2F)C(=O)NCCCN2CCOCC2)c2ccccc21	-8	5	68*	0	7	-23
CS(=O)(=O)n1nc(OC(=O)c2cc(Br)ccc2Cl)cc1N	17	1	8	22	5	5
COc1ccc(C(=O)CN2C(=O)c3ccccc3S2(=O)=O)cc1Br	5	-3	62*	3	-20	35

Screening results (PubChem BioAssay)
